Mito fusion act: qHTS Assay for Small Molecule Inhibitors of Mitochondrial Division or Activators of Mitochondrial Fusion | S. cerevisiae fusion-defective mutant growth rescue, CellTiterGlo 48 h | Potency, µM (series often up to 46.1 µM), for inactives: at the highest dose growth rescue (activation), usual class: activators | 0.23% of 320,000 active | AID 485298, 2010; also: % of control where 0% means no effect; nearly all actives have a fitted effect of over 45% in size
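Growth-rescue viability read-out: after 48 h at the non-permissive 37C in glycerol/ethanol YPEG, yeast mitochondrial fusion mutants are measured by CellTiterGlo luminescence; compounds (23 nl pinned per well) restoring growth score as division inhibitors or fusion activators.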
BRCA1 expr act: qHTS Assay to Identify Small Molecule Activators of BRCA1 Expression; MCF7-BRCA1-FFLuc reporter, luminescence, 48 h; response scale: scaled: vehicle 0%, 10 µM genistein 100%; Potency, µM (series often up to 46.1 µM), for the others: at the top dose activation, usual class: activators; 1.1% of 380,000 active; AID 624202, 2012; also: nearly all actives have a fitted effect of over 80% in size
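Luminescence from a BRCA1-driven firefly luciferase in MCF7 cells was the read-out, taken 15 min after substrate addition following 48 h compound exposure at 37 °C. Data were normalized to a 10 microM genistein control and DMSO vehicle.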
GLP-1R inv ag: qHTS of GLP-1 Receptor Inverse Agonists (Inhibition Mode); Potency, µM (highest dose often 38.3 µM), inactives show at the highest dose activity change, negative = inhibition, hits mostly inhibitors; 1.6% of 410,000 active; AID 624417, 2012; Glucagon-like peptide 1 receptor (Homo sapiens), P43220; HEK293 GLP-1R CRE-luciferase, luminescence, 24 h; GLP-1R form is constitutively active; also: % is scaled to controls: 0 for no effect and ±100 for the full control effect; nearly all actives have a fitted effect of over 55% in size
Target sequence (P43220 whole entry, looked up): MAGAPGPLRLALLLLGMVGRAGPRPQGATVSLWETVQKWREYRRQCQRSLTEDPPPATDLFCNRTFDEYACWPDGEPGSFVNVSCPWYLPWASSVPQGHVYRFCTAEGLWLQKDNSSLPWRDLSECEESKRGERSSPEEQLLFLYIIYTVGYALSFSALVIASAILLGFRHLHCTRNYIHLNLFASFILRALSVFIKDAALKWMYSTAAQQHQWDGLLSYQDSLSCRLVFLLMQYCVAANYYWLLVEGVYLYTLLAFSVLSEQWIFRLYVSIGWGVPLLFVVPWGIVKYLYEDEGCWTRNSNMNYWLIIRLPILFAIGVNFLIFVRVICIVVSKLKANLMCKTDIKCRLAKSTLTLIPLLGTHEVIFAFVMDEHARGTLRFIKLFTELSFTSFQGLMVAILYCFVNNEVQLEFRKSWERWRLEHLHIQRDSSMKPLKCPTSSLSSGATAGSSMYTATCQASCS
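HEK293 cells stably co-expressing a cAMP-responsive luciferase reporter and constitutively active GLP-1R were seeded, incubated 12 h, then exposed to compounds for 24 h at 37 C. Luminescence was read 12 min after detection reagent; inverse agonists lower signal.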
GLP-1R agonist: qHTS of GLP-1 Receptor Agonists; HEK293 GLP-1R CRE-luciferase, luminescence, 4-6 h; cells express a hypersensitive GLP-1R form; 0.007% of 380,000 active; Glucagon-like peptide 1 receptor (Homo sapiens), P43220; Potency, µM (top dose mostly 45.6 µM), without a hit: at the highest dose activation, most hits filed as activators; also: % of control where 0% means no effect
GLP1R cytotox: qHTS of GLP-1 Receptor Inverse Agonists: Cytotox Screen. Potency, µM (doses to about 38.3 µM), without a hit: top-dose activity change, negative = inhibition, actives largely listed as inhibitors. AID 624418, 2012. 0.13% of 410,000 active. HEK293 cAMP-luciferase reporter cells, luminescence, 24 h;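 also: loss of luciferase light is scored as toxicity; % is scaled to controls: 0 for no effect and ±100 for the full control effect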
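Compound-treated cells are incubated 24 hr at 37 deg C under 5% CO2 after a 12 hour attachment period, then luciferase detection reagent is added and luminescence is measured following 12 min at room temperature; lowered signal indicates toxicity.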
Active calls of the source: *; ? = inconclusive; · = no result given; [ ] = remark or other dose. The list is not random: actives were taken first. Their share in the collection is about 2.8%. Calls follow the shape of the dose curve; as a rule, active = well fitted curve in the direction sought with a large enough effect; inconclusive = small, poorly fitted or top-dose-only effect, or another doubt; inactive = no such curve, though single readings can be large; an effect the other way counts as inactive or inconclusive. Potency is read from the fitted curve at half-maximal effect.

SMILES	Mito fusion act	BRCA1 expr act	GLP-1R inv ag	GLP-1R agonist	GLP1R cytotox
O=C(Oc1cccc2cccnc12)c1ccco1	-5%	-23%	10µM*	-1%	?
CC(C)CCN1CC(O)=C(c2nc3ccccc3[nH]2)C1=N	-4%	61%	6%	-1%	-4%
Cc1ccc(-n2nc(C)c3cc(C(=O)O)sc32)cc1	-1%	10%	17%	3%	-12%
O=C(/C=C/c1cccs1)NCc1ccccc1	10%	14µM*	-9%	0%	-2%
CCOC(=O)c1ccc(NC(=O)C2CC3CCC2C3)cc1 (configuration not stated)	·	?	?	10%	-16%
CCOC(=O)c1c(Nc2nc(C)c(C(=O)NC)s2)sc(C)c1C	-1%	12%	22%	5%	-3%
O=C(NCc1cc(Cl)cc(Cl)c1)c1csc([C@@H]2O[C@H](CO)[C@H](O)[C@H](O)[C@H]2O)n1	·	13%	0%	-5%	-1%
O=C(Nc1ccccc1)Nc1cccc(-c2nnco2)c1	-7%	28%	-14%	0%	-15%
Cc1ccc(Nc2cc(C)nc3nc(Cc4ccc(Cl)cc4)nn23)cc1	·	-41%	?	·	0%
N#C/C(=C(/O)CN1CCCCC1)c1nc(-c2ccc(Cl)cc2)cs1	-2%	7.1µM*	2%	-2%	3%
Cc1cccc(OCCn2nnc3ccccc32)c1C	-2%	?	?	9%	1%
CC(C)(C)C(=O)Nc1nc2c(s1)CN(Cc1ccccc1)CC2	-2%	8.9µM*	?	6%	54%
CN(C)S(=O)(=O)c1cccc(C(=O)NCCNC(=O)c2cccc(S(=O)(=O)N(C)C)c2)c1	10%	3%	22%	6%	?
CCC(CC)C(=O)Nc1ccncc1	-2%	·	·	·	·
COc1ccc(S(=O)(=O)N2c3cc(C)ccc3OCC2C(C)(C)C)cc1 (configuration not stated)	-7%	-88%	5µM*	-1%	-22%
O=C(N/N=C/c1ccc2c(c1)OCO2)c1ccc(Br)o1	3%	5.6µM*	-19%	-16%	-18%
COc1ccc(-c2csc(C(C)(O)c3ccc(F)c(F)c3)n2)cn1 (configuration not stated)	·	-28%	?	9%	-18%
O=C(CCN1C(=O)c2cccc3cccc(c23)C1=O)NC1CCS(=O)(=O)C1 (configuration not stated)	-1%	10µM*	61%	0%	-6%
CC(C)(C)NC(=O)C(c1ccc(O)cc1)N(C(=O)Cn1nnc(-c2ccc(F)cc2)n1)c1ccccc1F (configuration not stated)	23%	-26%	8.9µM*	-5%	-11%
CNc1nc(-c2ccc([N+](=O)[O-])cc2)cs1	5%	10µM*	31%	5%	7%
COc1cc(CCc2ccccc2)c(C(=O)O)c(O)c1C/C=C(/C)CCC=C(C)C	·	-38%	?	1%	?
O=C(NC(Cc1c[nH]c2ccccc12)c1nnc2n1CCCCC2)c1ccccc1Cl (configuration not stated)	-1%	-19%	0%	5%	-3%
CC1CCCC(C)N1C(=O)CSc1nnnn1-c1cccc2c1CCCC2 (configuration not stated)	-1%	-14%	7.9µM*	-2%	-6%
COc1ccc(-c2cc(C(=O)Nc3cccc(Cl)c3)no2)cc1	-3%	3.2µM*	57%	0%	0%
COc1cccc(/C=N/Nc2snc(SC)c2C#N)c1O	5µM*	-30%	?	-2%	12%
FC(F)Oc1ccc(NC(=S)NC2CCSc3ccccc32)cc1 (configuration not stated)	-1%	-66%	?	-12%	?
CC(C)(C)c1ccc(Oc2cccc(C3CC(=O)C(C4NCCc5ccccc54)C(=O)C3n3cncn3)c2)cc1 (configuration not stated)	2%	-3%	6.3µM*	-5%	-22%
Cc1cc(C)c(S(=O)(=O)NC2CC(C)(C)NC(C)(C)C2)cc1Br	-5%	-22%	11µM*	-1%	-10%
Cc1cc(OCC(=O)NC2CC(C)(C)NC(C)(C)C2)c(C)cc1Br	2%	-31%	4.5µM*	0%	12%
CC1(Cc2ccccc2C#N)C(=O)Nc2ccc(OC(F)(F)F)cc21 (configuration not stated)	·	-6%	?	5%	3%

Source: PubChem (National Center for Advancing Translational Sciences (NCATS))
